We go through 10 compounds from PMC5540273 (PLoS ONE, 2017).

Molecules are shown by their SMILES.

Among the test systems are CDK8; CDK9; CDKL1; CDKL2; CDKL3; CDKL5; CHEK1; CHEK2; CIT; CLK1.
Details in all cases: concentration: 1 μM, replicates: in singlicate; n = 1
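Further: KINOMEscan kinase panel screen.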

In the case of `CN(C)S(=O)(=O)c1cc(-c2ccc3nccc(-c4cccc(S(N)(=O)=O)c4)c3c2)cnc1N` [GSK1669921], the “%Inh” value turned out to be 35% with CDK8; 0% with CDK9; 77% in the assay with CDKL1; 25% in the assay with CDKL2; 0% with CDKL3; 12% with CDKL5. For the same compound, the “%Inh” value with CHEK1 was determined as 100%; with CHEK2 it was 0%; in the assay with CIT it was 16%; in the assay on CLK1 it was 57%.

With `Cn1cc(-c2[nH]c3cc(NC(=O)[C@H](N)C4CCCCC4)cc4c3c2C=NNC4=O)cn1`, the “%Inh” value in the assay with CDK8 was determined as 0%; with CDK9, 0%; with CDKL1 it was 16%; in the assay with CDKL2, 0%; in the assay with CDKL3, 18%; in the assay with CDKL5 it was 0%. The “%Inh” value is recorded as 98.4% with CHEK1, 96.6% in the assay with CHEK2, 97.5% in the assay with CIT and 56% in the assay on CLK1.

Take `COc1cc2c(cc1OCCN1CCNCC1)ncc1c3ccc(C#N)cc3[nH]c21`: the “%Inh” value in the assay on CDK8 worked out at 19%; with CDK9, 8%; with CDKL1, 19%; with CDKL2, 0%; with CDKL3 it was 10%; in the assay with CDKL5 it was 0%. The “%Inh” value in the assay with CHEK1 came out at 84%; in the assay on CHEK2 it was 46%; in the assay with CIT it was 98.8%; in the assay with CLK1, 95.7%.

On to `O=C(Nc1cccc(-c2nn3ccccc3c2-c2ccnc(Nc3cccc(F)c3)n2)c1)c1c(F)ccc(F)c1Cl` [GSK357952], for which the “%Inh” value came to 6% in the assay with CDK8; 0% in the assay on CDK9; 15% with CDKL1; 25% with CDKL2; 0% with CDKL3; 0% in the assay with CDKL5. Further, the “%Inh” value in the assay on CHEK1 was 15%; with CHEK2, 0%; in the assay with CIT, 7%; with CLK1 it was 24%.

Regarding `Cc1ccc(F)c(C(=O)Nc2cccc(-c3nn4ccccc4c3-c3ccnc(Nc4cccc(F)c4)n3)c2)c1F` [GSK361061], the “%Inh” value worked out at 15% in the assay with CDK8; 0% in the assay on CDK9; 2% in the assay on CDKL1; 31% in the assay on CDKL2; 0% in the assay on CDKL3; 5% with CDKL5. Further, the “%Inh” value in the assay with CHEK1 is 6%; in the assay on CHEK2, 0%; in the assay with CIT it was 9%; in the assay on CLK1 it was 32%.

For the compound `CC(=O)N1CCN(c2ccc(Nc3nccc(-c4sc(C(C)C)nc4-c4cccc(NS(=O)(=O)c5cccc(Cl)c5)c4)n3)cn2)CC1` [GSK1660437], the “%Inh” value is given as 7% in the assay with CDK8; 68% in the assay with CDK9; 31% with CDKL1; 99% in the assay with CDKL2; 0% with CDKL3; 73% in the assay with CDKL5. Besides, the “%Inh” value in the assay with CHEK1 is 1%; in the assay with CHEK2, 0%; in the assay on CIT, 71%; in the assay on CLK1 it was 11%.

Consider `Nc1ncnc2c1nc(-c1ccccc1)n2-c1ccccc1` [SKF-97293], for which the “%Inh” value in the assay with CDK8 was found to be 0%; in the assay with CDK9 it was 0%; in the assay on CDKL1, 3%; in the assay on CDKL2, 0%; in the assay on CDKL3 it was 7%; in the assay with CDKL5, 14%. Moreover, the “%Inh” value was determined as 4% in the assay on CHEK1, 11% in the assay with CHEK2, 11% in the assay with CIT and 15% in the assay with CLK1.

Regarding `Cc1ccc(C)c(NC(=O)NC2CCN(c3ccnc(Nc4ccc(F)cc4)n3)C2)c1` (stereo not shown) [GSK1379720], the “%Inh” value in the assay with CDK8 amounted to 21%; with CDK9 it was 0%; with CDKL1, 1%; in the assay on CDKL2 it was 35%; in the assay on CDKL3 it was 0%; in the assay with CDKL5, 0%. Also, the “%Inh” value in the assay on CHEK1 amounted to 0%; with CHEK2 it was 0%; in the assay with CIT it was 0%; in the assay with CLK1, 23%.

Regarding `CSc1cccc2c(-c3ccncn3)c(-c3ccc(F)cc3)nn12` [GW514786], the “%Inh” value in the assay with CDK8 stood at 37%; in the assay on CDK9, 0%; in the assay on CDKL1 it was 6%; with CDKL2 it was 31%; in the assay on CDKL3 it was 0%; with CDKL5 it was 3%. The “%Inh” value worked out at 81% in the assay on CHEK1, 0% in the assay on CHEK2, 79% with CIT and 18% with CLK1.

Turning to `Cc1ccc(C(=O)N2CC[C@@H](O)C2)cc1-n1c(C)cc(OCc2ccc(F)cc2F)c(Br)c1=O`, the “%Inh” value is recorded as 0% with CDK8; 1% in the assay on CDK9; 14% in the assay on CDKL1; 0% with CDKL2; 1% in the assay with CDKL3; 0% in the assay on CDKL5. For the same compound, the “%Inh” value in the assay on CHEK1 is 0%; in the assay on CHEK2, 6%; with CIT, 6%; in the assay with CLK1, 5%.
